Results taken from article PMC12820563, “FoxP3 forms a head-to-head dimer in vivo and stabilizes its multimerization on adjacent microsatellites”.
Whole data set: some 16,000 sequences, median “rpm ratio (pull-down/input)” near 0.5, cut for the highest 2% near 5.5. This excerpt belongs to a sample that is enriched for the highest values.

target: T1, MBP-FoxP3dN (Mus musculus, UniProt Q99JB6 188-423); assay: PD-seq (MBP pull-down with sequencing); 20 mM Tris-HCl pH 7.5, 100 mM NaCl, 1.5 mM MgCl2, 0.4 uM protein, 0.1 uM dsDNA library, 30 min, room temperature, amylose pull-down; high values mean tight binding; conditions: protein: recombinant; tags: His6-MBP; chain copies: 2; dsDNA, one strand shown
T1 sequence: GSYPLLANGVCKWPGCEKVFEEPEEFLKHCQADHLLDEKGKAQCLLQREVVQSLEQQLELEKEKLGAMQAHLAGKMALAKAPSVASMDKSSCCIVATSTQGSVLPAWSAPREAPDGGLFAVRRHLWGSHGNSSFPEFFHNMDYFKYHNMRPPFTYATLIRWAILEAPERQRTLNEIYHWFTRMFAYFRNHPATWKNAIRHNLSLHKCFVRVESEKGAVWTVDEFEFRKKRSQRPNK
Outline: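 Protein and DNA were mixed at 0.4 µM and 0.1 µM and held for 30 min at room temperature in Tris pH 7.5 buffer with NaCl and MgCl2; the protein was a His6-MBP-tagged, N-terminally truncated mouse FoxP3 or FoxP1 fragment from E. coli, and the DNA a Klenow-filled double-stranded degenerate library. Amylose resin captured the complexes, which were washed three times. Binding is read as reads-per-million enrichment of pull-down versus input after Illumina sequencing, with replicates pooled.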

In order of rising binding signal:
1. GATGATTGTTCTCCCAGCTGATGAATTCTTCTGCTCGAGTAAACAAATTTTCCTAATCTTTCTGTTCAAGCGCCATCTAC  0.236 RPM ratio (pull-down/input)
2. GATGATTGTTCTCCCAGCTGATGAATTGAGGACGTCGAGTAAACAAATTTTCCTAATCTTTCTGTTCAAGCGCCATCTAC  0.248 RPM ratio (pull-down/input)
3. GATGATTGTTCTCCCAGCTGATGAATTATAGAACTCGAGTAAACAAATTTTCCTAATCTTTCTGTTCAAGCGCCATCTAC  0.249 RPM ratio (pull-down/input)
4. GATGATTGTTCTCCCAGCTGATGAATTCTTACGCTCGAGTAAACAAATTTTCCTAATCTTTCTGTTCAAGCGCCATCTAC  0.256 RPM ratio (pull-down/input)
5. GATGATTGTTCTCCCAGCTGATGAATTGATCAAATCGAGTAAACAAATTTTCCTAATCTTTCTGTTCAAGCGCCATCTAC  0.304 RPM ratio (pull-down/input)
6. GATGATTGTTCTCCCAGCTGATGAATTGGGAACGTCGAGTAAACAAATTTTCCTAATCTTTCTGTTCAAGCGCCATCTAC  0.31 RPM ratio (pull-down/input)
7. GATGATTGTTCTCCCAGCTGATGAATTATTCCCATCGAGTAAACAAATTTTCCTAATCTTTCTGTTCAAGCGCCATCTAC  0.334 RPM ratio (pull-down/input)
8. GATGATTGTTCTCCCAGCTGATGAATTCCAGTGGTCGAGTAAACAAATTTTCCTAATCTTTCTGTTCAAGCGCCATCTAC  0.415 RPM ratio (pull-down/input)
9. GATGATTGTTCTCCCAGCTGATGAATTCCACCTATCGAGTAAACAAATTTTCCTAATCTTTCTGTTCAAGCGCCATCTAC  0.432 RPM ratio (pull-down/input)
10. GATGATTGTTCTCCCAGCTGATGAATTTTTGTGCTCGAGTAAACAAATTTTCCTAATCTTTCTGTTCAAGCGCCATCTAC  0.442 RPM ratio (pull-down/input)
11. GATGATTGTTCTCCCAGCTGATGAATTTCATACATCGAGTAAACAAATTTTCCTAATCTTTCTGTTCAAGCGCCATCTAC  0.449 RPM ratio (pull-down/input)
12. GATGATTGTTCTCCCAGCTGATGAATTCCTGAATTCGAGTAAACAAATTTTCCTAATCTTTCTGTTCAAGCGCCATCTAC  0.481 RPM ratio (pull-down/input)
13. GATGATTGTTCTCCCAGCTGATGAATTTTTGTACTCGAGTAAACAAATTTTCCTAATCTTTCTGTTCAAGCGCCATCTAC  0.489 RPM ratio (pull-down/input)
14. GATGATTGTTCTCCCAGCTGATGAATTAACTGTGTCGAGTAAACAAATTTTCCTAATCTTTCTGTTCAAGCGCCATCTAC  0.556 RPM ratio (pull-down/input)
15. GATGATTGTTCTCCCAGCTGATGAATTTCATGATTCGAGTAAACAAATTTTCCTAATCTTTCTGTTCAAGCGCCATCTAC  0.692 RPM ratio (pull-down/input)
16. GATGATTGTTCTCCCAGCTGATGAATTACACCTCTCGAGTAAACAAATTTTCCTAATCTTTCTGTTCAAGCGCCATCTAC  0.705 RPM ratio (pull-down/input)
17. GATGATTGTTCTCCCAGCTGATGAATTACGTGACTCGAGTAAACAAATTTTCCTAATCTTTCTGTTCAAGCGCCATCTAC  0.737 RPM ratio (pull-down/input)
18. GATGATTGTTCTCCCAGCTGATGAATTCTTGTGTTCGAGTAAACAAATTTTCCTAATCTTTCTGTTCAAGCGCCATCTAC  0.821 RPM ratio (pull-down/input)
19. GATGATTGTTCTCCCAGCTGATGAATTGTATCGGTCGAGTAAACAAATTTTCCTAATCTTTCTGTTCAAGCGCCATCTAC  0.882 RPM ratio (pull-down/input)
20. GATGATTGTTCTCCCAGCTGATGAATTGCGCTGATCGAGTAAACAAATTTTCCTAATCTTTCTGTTCAAGCGCCATCTAC  0.898 RPM ratio (pull-down/input)
21. GATGATTGTTCTCCCAGCTGATGAATTGAGCCCCTCGAGTAAACAAATTTTCCTAATCTTTCTGTTCAAGCGCCATCTAC  0.983 RPM ratio (pull-down/input)
22. GATGATTGTTCTCCCAGCTGATGAATTTTTGTGTTCGAGTAAACAAATTTTCCTAATCTTTCTGTTCAAGCGCCATCTAC  1.04 RPM ratio (pull-down/input)
23. GATGATTGTTCTCCCAGCTGATGAATTGATGTGTTCGAGTAAACAAATTTTCCTAATCTTTCTGTTCAAGCGCCATCTAC  1.66 RPM ratio (pull-down/input)
24. GATGATTGTTCTCCCAGCTGATGAATTGCGTTTTTCGAGTAAACAAATTTTCCTAATCTTTCTGTTCAAGCGCCATCTAC  2.11 RPM ratio (pull-down/input)
25. GATGATTGTTCTCCCAGCTGATGAATTTGTACCTTCGAGTAAACAAATTTTCCTAATCTTTCTGTTCAAGCGCCATCTAC  2.49 RPM ratio (pull-down/input)
26. GATGATTGTTCTCCCAGCTGATGAATTTGTACTCTCGAGTAAACAAATTTTCCTAATCTTTCTGTTCAAGCGCCATCTAC  2.81 RPM ratio (pull-down/input)
27. GATGATTGTTCTCCCAGCTGATGAATTTGTGCTCTCGAGTAAACAAATTTTCCTAATCTTTCTGTTCAAGCGCCATCTAC  2.89 RPM ratio (pull-down/input)
28. GATGATTGTTCTCCCAGCTGATGAATTTATTTCTTCGAGTAAACAAATTTTCCTAATCTTTCTGTTCAAGCGCCATCTAC  3.01 RPM ratio (pull-down/input)
29. GATGATTGTTCTCCCAGCTGATGAATTCTGTGTTTCGAGTAAACAAATTTTCCTAATCTTTCTGTTCAAGCGCCATCTAC  3.31 RPM ratio (pull-down/input)
30. GATGATTGTTCTCCCAGCTGATGAATTATTGTTTTCGAGTAAACAAATTTTCCTAATCTTTCTGTTCAAGCGCCATCTAC  3.7 RPM ratio (pull-down/input)
31. GATGATTGTTCTCCCAGCTGATGAATTTGTGCGTTCGAGTAAACAAATTTTCCTAATCTTTCTGTTCAAGCGCCATCTAC  3.7 RPM ratio (pull-down/input)
32. GATGATTGTTCTCCCAGCTGATGAATTTTGTGTCTCGAGTAAACAAATTTTCCTAATCTTTCTGTTCAAGCGCCATCTAC  4.27 RPM ratio (pull-down/input)
33. GATGATTGTTCTCCCAGCTGATGAATTGTGTTTCTCGAGTAAACAAATTTTCCTAATCTTTCTGTTCAAGCGCCATCTAC  4.32 RPM ratio (pull-down/input)
34. GATGATTGTTCTCCCAGCTGATGAATTCTGCGTCTCGAGTAAACAAATTTTCCTAATCTTTCTGTTCAAGCGCCATCTAC  4.55 RPM ratio (pull-down/input)
35. GATGATTGTTCTCCCAGCTGATGAATTGTGTGTTTCGAGTAAACAAATTTTCCTAATCTTTCTGTTCAAGCGCCATCTAC  4.97 RPM ratio (pull-down/input)
36. GATGATTGTTCTCCCAGCTGATGAATTTGTGTTTTCGAGTAAACAAATTTTCCTAATCTTTCTGTTCAAGCGCCATCTAC  5.24 RPM ratio (pull-down/input)
37. GATGATTGTTCTCCCAGCTGATGAATTTTGCGTCTCGAGTAAACAAATTTTCCTAATCTTTCTGTTCAAGCGCCATCTAC  5.4 RPM ratio (pull-down/input)
38. GATGATTGTTCTCCCAGCTGATGAATTGTGCGTTTCGAGTAAACAAATTTTCCTAATCTTTCTGTTCAAGCGCCATCTAC  5.5 RPM ratio (pull-down/input)
39. GATGATTGTTCTCCCAGCTGATGAATTTGTGTGCTCGAGTAAACAAATTTTCCTAATCTTTCTGTTCAAGCGCCATCTAC  5.67 RPM ratio (pull-down/input)
40. GATGATTGTTCTCCCAGCTGATGAATTTGTGTGTTCGAGTAAACAAATTTTCCTAATCTTTCTGTTCAAGCGCCATCTAC  5.99 RPM ratio (pull-down/input)
41. GATGATTGTTCTCCCAGCTGATGAATTGTGCGTCTCGAGTAAACAAATTTTCCTAATCTTTCTGTTCAAGCGCCATCTAC  6.12 RPM ratio (pull-down/input)
42. GATGATTGTTCTCCCAGCTGATGAATTTGTGTTCTCGAGTAAACAAATTTTCCTAATCTTTCTGTTCAAGCGCCATCTAC  6.29 RPM ratio (pull-down/input)
43. GATGATTGTTCTCCCAGCTGATGAATTTATTGTTTCGAGTAAACAAATTTTCCTAATCTTTCTGTTCAAGCGCCATCTAC  6.4 RPM ratio (pull-down/input)
44. GATGATTGTTCTCCCAGCTGATGAATTGTGTTTTTCGAGTAAACAAATTTTCCTAATCTTTCTGTTCAAGCGCCATCTAC  6.66 RPM ratio (pull-down/input)
45. GATGATTGTTCTCCCAGCTGATGAATTTGTGTACTCGAGTAAACAAATTTTCCTAATCTTTCTGTTCAAGCGCCATCTAC  6.72 RPM ratio (pull-down/input)
46. GATGATTGTTCTCCCAGCTGATGAATTGTTTATTTCGAGTAAACAAATTTTCCTAATCTTTCTGTTCAAGCGCCATCTAC  6.99 RPM ratio (pull-down/input)
47. GATGATTGTTCTCCCAGCTGATGAATTGTGTTGTTCGAGTAAACAAATTTTCCTAATCTTTCTGTTCAAGCGCCATCTAC  8.43 RPM ratio (pull-down/input)
